Here are results for 14 compounds from PubChem BioAssay (NCI).

Some test systems named below: HCT-15 colon; HT29 colon; SNB-75 CNS; SNB-19 CNS; U251 CNS; SK-MEL-5 melanoma; UACC-62 melanoma; LOX IMVI melanoma; SK-MEL-28 melanoma; PC-3 prostate.
Assay in all cases: NCI-60 one-dose screen, 48 h (100 = growth as untreated, 0 = no growth, -100 = all killed)
What all share (conditions): 10 µM unless noted

The structures appear in SMILES notation. Compounds without any hit were thinned out: in the full panel of roughly 83,000, 20% have a hit.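 Step 1: grow cells in 96-well plates. Step 2: add test compound at a single concentration. Step 3: incubate 48 h. Step 4: record percent growth.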 Values without a mark were called inactive. Activity calls are given as the source filed them. Rule for the calls: active = growth percent below 10; inactive = the rest.

Regarding `NC(=O)[C@@H]1CC2CCC1C2` (some centres undefined), the growth in the test with HCT-15 colon is 98.2%; in the test with HT29 colon it was 117%; in the test on SNB-75 CNS it was 85.1%; in the test on SNB-19 CNS, 111%; in the test with U251 CNS, 96.3%; with SK-MEL-5 melanoma it was 109%. For the same compound, the growth was 110% in the test on UACC-62 melanoma, 106% in the test with LOX IMVI melanoma and 109% in the test on SK-MEL-28 melanoma.

Consider `Nc1nc(N)c2nc3c(nc2n1)CCCCCCCCCC3`, for which the growth in the test on HCT-15 colon is 33.6%; in the test with HT29 colon, 35.6%; in the test with SNB-75 CNS, 79.2%; with SNB-19 CNS, 50.8%; in the test with U251 CNS, 34.9%; in the test with SK-MEL-5 melanoma, 35%. In addition, the growth in the test with UACC-62 melanoma was 43.9%; in the test with LOX IMVI melanoma, 30.8%; in the test with SK-MEL-28 melanoma, 90.4%.

In the case of `CN(C)c1ccc(N=C2C=CC(=O)C=C2)cc1`, the growth with HCT-15 colon was 97.7%; in the test on HT29 colon, 97.1%; in the test on SNB-75 CNS, 77.6%; in the test on SNB-19 CNS, 83.6%; in the test on U251 CNS, 76.5%; in the test with SK-MEL-5 melanoma, 87.2%. Further, the growth in the test on LOX IMVI melanoma was 80.6%; in the test on SK-MEL-28 melanoma, 97.4%.

With `CN1CCN(CCOc2ccc(-c3cnc4c(-c5cccc(F)c5)cnn4c3)cc2)CC1`, the growth is 2.6% (active) with HCT-15 colon; 4.57% (active) in the test with HT29 colon; 88.1% in the test with SNB-75 CNS; 83.9% with SNB-19 CNS; 46.6% in the test with U251 CNS; 72% in the test with SK-MEL-5 melanoma. Further, the results for the growth with UACC-62 melanoma and in the test on SK-MEL-28 melanoma were 78.3% and 92.1%, respectively.

`COc1ccc2c(c1)c(-c1nc(-c3c[nH]c4ncccc34)cs1)cn2C`: the growth is 51.6% with HCT-15 colon; 55.6% in the test with HT29 colon; 76.1% with SNB-75 CNS; 92.7% in the test on SNB-19 CNS; 75.3% in the test on U251 CNS; 79.4% in the test with SK-MEL-5 melanoma. Also, the results for the growth with UACC-62 melanoma and in the test with SK-MEL-28 melanoma were 67.6% and 87.9%, respectively.

Consider `O=C1C(=O)c2ccccc2C(O)=C1CCCc1ccc(C2CCCCC2)cc1`, for which the growth is 41.4% with HCT-15 colon; 41.8% in the test on HT29 colon; 54.9% in the test with SNB-75 CNS; 39.9% in the test with SNB-19 CNS; 45.4% with U251 CNS; 20.6% in the test on SK-MEL-5 melanoma. In addition, the growth with UACC-62 melanoma was 47.9%; with SK-MEL-28 melanoma it was 47.4%.

Turning to `O=C(CI)Nc1ccc(O)c2ccccc12`, the growth was -10.1% (active) with HCT-15 colon; 0.99% (active) in the test on HT29 colon; 54.2% in the test with SNB-75 CNS; 46.1% in the test with SNB-19 CNS; -28.4% (active) in the test on U251 CNS; -47.7% (active) in the test on SK-MEL-5 melanoma. In addition, the results for the growth with UACC-62 melanoma and with SK-MEL-28 melanoma were -58.7% (active) and 41.5%, respectively.

As to `Cn1cc(-c2nc(-c3c[nH]c4ncccc34)cs2)c2ccccc21`, the growth in the test on HCT-15 colon is 64.3%; with HT29 colon, 88.2%; in the test on SNB-75 CNS, 77.6%; in the test on SNB-19 CNS, 92.8%; in the test on U251 CNS, 96.6%; in the test on SK-MEL-5 melanoma it was 94.2%. Also, the results for the growth in the test with UACC-62 melanoma and in the test on SK-MEL-28 melanoma were 84.6% and 105%, respectively.

Turning to `COc1ccc(-c2cc(-c3c(C)oc4cc5occc5c(OC)c4c3=O)nc(N)c2C#N)cc1OC`, the growth is 55.6% with HCT-15 colon; 67% in the test with HT29 colon; 40.3% in the test on SNB-75 CNS; 64.3% in the test with SNB-19 CNS; 48.9% with U251 CNS; 52.7% in the test with SK-MEL-5 melanoma. In the test with LOX IMVI melanoma, the growth is 50.2%.

In the case of `COC(=O)[C@]12CC[C@@H](C)[C@H](C)[C@@H]1C1=CC[C@@H]3[C@@]4(C)C[C@@H](O)[C@H](O)[C@@](C)(CO)C4=CC[C@@]3(C)[C@]1(C)CC2`, the growth with HCT-15 colon is -60.8% (active); in the test with HT29 colon it was -36.6% (active); with SNB-75 CNS it was -58.7% (active); in the test on SNB-19 CNS, -80.4% (active); with U251 CNS, -85.4% (active); in the test on SK-MEL-5 melanoma it was -98.6% (active). The growth with LOX IMVI melanoma is -100% (active); in the test with SK-MEL-28 melanoma it was -81% (active).

On to `OCC1OC(n2cnc3c(Cl)ncnc32)CC1O` (centres undefined), for which the growth is 95.6% in the test on HCT-15 colon; 107% in the test with HT29 colon; 102% with SNB-75 CNS; 96.1% in the test with SNB-19 CNS; 99.2% with U251 CNS; 106% in the test on SK-MEL-5 melanoma. The growth in the test with UACC-62 melanoma was 101%; in the test with SK-MEL-28 melanoma it was 110%.

For the compound `O=C(NC(Cc1cn(Cc2ccccc2)cn1)C(=O)O)OCC1c2ccccc2-c2ccccc21` (centres undefined), the growth in the test with HCT-15 colon was 104%; in the test on SNB-75 CNS it was 92.3%; with SNB-19 CNS, 109%; with U251 CNS it was 101%; in the test with PC-3 prostate, 100%; in the test on SK-MEL-5 melanoma, 103%. In addition, the growth was 112% with UACC-62 melanoma, 97.8% with LOX IMVI melanoma and 104% in the test with SK-MEL-28 melanoma.

Take `Cc1cc(N2CCOCC2)nc(N(CCCNc2ccnc3cc(Cl)ccc23)Cc2ccco2)n1`: the growth is 24% in the test on HCT-15 colon; -2.68% (active) in the test on HT29 colon; 51.6% with SNB-75 CNS; 20.4% in the test on SNB-19 CNS; 25.4% in the test with U251 CNS; 11.3% with SK-MEL-5 melanoma. The results for the growth with LOX IMVI melanoma and in the test on SK-MEL-28 melanoma were 4.95% (active) and 49.5%, respectively.

Take `N#C/C(=C\c1ccc(-c2ccc(F)cc2)o1)c1nc(-c2ccco2)cs1`: the growth is 84.5% in the test on HCT-15 colon; 98.7% with HT29 colon; 88.9% in the test on SNB-75 CNS; 101% in the test on SNB-19 CNS; 97.3% in the test on U251 CNS; 92.8% in the test with SK-MEL-5 melanoma. The growth in the test with UACC-62 melanoma is 87.1%; in the test on SK-MEL-28 melanoma, 114%.
